FadD28 binding = blocks FadD28 binding to the bisubstrate probe. fluorescence polarization. inhibition, % at 12.5 µM. 360,000 tested, 0.22% active; in the data active = inhibition above about 8.5%, passing the limit was not always enough
BioA inh = BioA (M. tuberculosis) enzyme inhibition. 360,000 tested, 0.096% active. purified M. tuberculosis BioA enzyme, plate reader. inhibition, % at 9.99 µM; in the data active = inhibition above about 40%
GDH-TPI counter = inhibits GDH-TPI coupling enzymes, artifact for Mtb FBA screen; inhibition, % at 4.8 µM; AID 588335; GDH-TPI coupled enzyme counterscreen, NADH absorbance; 360,000 tested, 1.2% active; in the data active = inhibition above about 30%;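 also: 0% = DMSO wells and 100% = wells lacking the enzyme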
Mtb FBA inh = Mtb fructose-bisphosphate aldolase inhibition; 360,000 tested, 2.3% active; inhibition, % at 1 µM; P9WQA3; purified M. tuberculosis FBA, fluorescence read-out; AID 588726; in the data active = inhibition above about 27%;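 also: 0% = vehicle and 100% = reference inhibitor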
Target sequence (P9WQA3 whole entry, looked up): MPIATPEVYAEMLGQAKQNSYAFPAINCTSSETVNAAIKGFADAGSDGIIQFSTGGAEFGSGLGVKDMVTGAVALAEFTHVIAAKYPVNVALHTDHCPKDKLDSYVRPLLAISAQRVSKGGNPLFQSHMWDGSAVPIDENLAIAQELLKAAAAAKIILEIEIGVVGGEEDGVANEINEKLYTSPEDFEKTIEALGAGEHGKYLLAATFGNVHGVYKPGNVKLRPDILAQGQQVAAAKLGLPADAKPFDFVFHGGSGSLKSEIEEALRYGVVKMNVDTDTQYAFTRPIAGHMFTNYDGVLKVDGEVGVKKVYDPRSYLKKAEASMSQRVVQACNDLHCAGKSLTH
Mtb hypoxia rep = reduces hypoxia-regulated biosensor signal in M. tuberculosis. fluorescence inhibition, % (test concentration not listed). 300,000 tested, 0.1% active. M. tuberculosis hypoxia-regulated fluorescent reporter, fluorescence; in the data active = fluorescence inhibition mostly above about 23%, no sharp cut-off; inactive = mostly below about 17%
Starred values were filed as active, the others as inactive; / = no result shown; + = active, no number. The list is not random: actives were taken first. Their share in the collection is about 2.9%.

SMILES	FadD28 binding	BioA inh	GDH-TPI counter	Mtb FBA inh	Mtb hypoxia rep
O=C(O)c1cc(N/N=C/c2c(O)ccc3ccccc23)ccc1Cl	20*	2	7	2	/
Cc1cc(C=NNC(=O)C(=O)N2CCCC2)c(C)n1-c1cccc(Br)c1	/	/	/	/	17
COc1cc(/C=C2/SC(=O)NC2=O)ccc1Oc1ccc([N+](=O)[O-])cc1[N+](=O)[O-]	0	/	26	-1	9
COc1cccc(C2=N/C(=C\N(C)C)C(=O)O2)c1	0	-1	37*	0	/
Cc1n[nH]c(C)c1N1C(=O)c2cccc3cc(Br)cc(c23)C1=O	0	58*	17	-2	-3
N#C/C(=N\Nc1ccc(Cl)cc1)C(=O)c1ccccc1	1	6	31*	-18	/
C[C@@H]1CCCCO[C@H](CN(C)Cc2ccncc2)[C@H](C)CN([C@H](C)CO)C(=O)c2cc(NC(=O)CCC(F)(F)F)ccc2O1	/	-1	/	/	/
O=C(Nc1ccc2c(c1)C(=O)OC2)c1ccc(Cl)cc1Cl	-2	-3	-1	0	2
CC1(C)Cc2c(c(N3CCOCC3)nc3sc(-c4ccc(C(=O)O)o4)c(N)c23)CO1	0	2	37*	69*	/
CC(=O)Nc1sc(N/N=C/c2ccc(O)cc2)nc1-c1ccc(C)cc1	0	/	35*	5	/
CN(C)c1ccc(C(=O)N/N=C/C23CC[C@@H](O)CC2(O)CC[C@@H]2[C@@H]3CCC3(C)C(C4=CC(=O)OC4)CCC23O)cc1 (stereo partly drawn)	0	1	45*	1	/
Nc1nnnn1N=Cc1cccc(Oc2ccccc2)c1	/	/	/	/	2
COc1cc(C2CC(c3cccnc3)=NN2c2ccc(F)cc2)cc(OC)c1OC (stereo not drawn)	-2	/	10	+	7
Cc1cccc(-n2c(=O)c(C#N)cc3c(=O)n4ccccc4nc32)c1	-5	0	5	+	6
COc1ccc(-c2nc(CS(=O)CC(=O)NC(C)CCc3ccccc3)c(C)o2)cc1OC (stereo not drawn)	-4	4	0	6	10
CC1Oc2ccccc2C=C1/C=N/NC(=O)[C@@H](C)NC(=O)OC(C)(C)C (stereo partly drawn)	-1	/	38*	17	/
CSc1ccc(NC(=O)Nc2ccc(C(=O)NCC(=O)O)cc2)cc1	11*	/	7	-1	/
CCOP(=O)(OCC)c1nc(-c2cccc3ccccc23)oc1N1CCCCC1	-2	/	2	175*	-1
Cc1ccccc1-n1c2nc(=O)n(C)c(=O)c-2cc2ccccc21	-3	1	21	131*	3
COc1ccc(OC)c(/C=C/C(=O)Nc2cccc(S(=O)(=O)NC3=NCCCCC3)c2)c1	-2	-1	0	20	-4
CCS(=O)(=O)Nc1ccc2c(c1)C(=O)N(C)C[C@H](OC)[C@@H](C)CN(Cc1nccs1)[C@@H](C)CO2	/	-2	/	/	/
CN(CC(=O)OCC(=O)NC(=O)c1cccn1C)S(=O)(=O)c1ccc(Cl)cc1	-3	-1	7	193*	/
COc1ccc(C(=O)c2ccc(OC)c(OC)c2)cc1OC	-3	/	15	-3	10
O=C(C[C@@H]1C[C@H]2c3cc(NC(=O)Nc4ccccc4F)ccc3O[C@H]2[C@H](CO)O1)NCc1ccncc1	/	1	/	/	/
NC(=S)NN=Cc1cn(-c2ccccc2)nc1-c1cccnc1	/	/	/	/	7
SMILES	FadD28 binding	BioA inh	GDH-TPI counter	Mtb FBA inh	Mtb hypoxia rep
COCCCn1c(=NC(=O)c2ccncc2)c(C#N)cc2c(=O)n3cccc(C)c3nc21	-3	-3	7	+	-2
C[C@@H]1CN([C@H](C)CO)C(=O)c2cc(NS(C)(=O)=O)ccc2O[C@H]1CN(C)C(=O)Nc1ccc(C(F)(F)F)cc1	/	1	/	/	/
CC(C)C1COCCS(=O)(=O)N1Cc1ccccc1 (stereo not drawn)	/	/	/	/	8
CC1Oc2ccccc2C=C1/C=N\NC(=O)c1cccnc1 (stereo not drawn)	-2	19	48*	6	/
COc1cc(/C=N/Nc2cc(C)nc(NS(=O)(=O)c3ccccc3)n2)ccc1O	0	0	54*	0	/
c1ccc2c(c1)NC1(CCCC1)n1c-2nc2ccccc21	0	0	11	+	16

High-throughput results as filed in PubChem.
